# Experimental data published in PubChem BioAssay (EPA / NIEHS).
# Several values for one entry are separate records, joined by “and”; a condition that tells them apart may be missing. Identical values can stand only once. Results filed as inconclusive are left out. Activity calls are given as the source filed them. How the source made its calls: active means hit-call score of the fitted dose curve at least 0.9, where 1 is the maximum; inconclusive means response in the unintended direction; inactive means score below 0.9.
# Key:
# [1] = molecular target: Cytochrome P450 2C19 (Homo sapiens) (UniProt P33261); assay: NVS_ADME_hCYP2C19: NovaScreen (NVS) CYP450-related Enzyme Activity (ADME) Assay for human CYP2C19 (AID 2283113);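 on AC50: potency for inhibition seen as loss of fluorescent signal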
# In short: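 Recombinant insect-cell-expressed enzyme, fluorescent substrate, 1 h after chemical addition, fluorescence intensity. Baseline = acetonitrile vehicle; activity scored as signal loss. Primary HTS single concentration 10 uM, duplicate; actives retested in concentration series.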
# [2] = molecular target: Cytochrome P450 3A4 (Homo sapiens) (UniProt P08684); assay: NVS_ADME_hCYP3A4: NovaScreen (NVS) CYP450-related Enzyme Activity (ADME) Assay for human CYP3A4 (AID 2283110)
# In short: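 Recombinant CYP3A4 from insect cells, fluorescence enzyme read-out, 0.33 h after chemical addition. Acetonitrile = negative control/baseline. Primary HTS: 10 uM in duplicate; actives re-tested in concentration series.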
# [3] = molecular target: human CYP2B6, CYP2B6 (gene 1555) (UniProt P20813); assay: NVS_ADME_hCYP2B6: NovaScreen (NVS) CYP450-related Enzyme Activity (ADME) Assay for human CYP2B6 (AID 2283101)
# In short: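 Recombinant protein, specific fluorescent substrate, read at 1 h post-dosing. Primary: single 10 uM, duplicate; follow-up: concentration series. Activity = signal loss vs acetonitrile baseline, with positive and negative controls on every plate.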
# [4] = molecular target: human CYP1A2, CYP1A2 (gene 1544) (UniProt P05177); assay: NVS_ADME_hCYP1A2: NovaScreen (NVS) CYP450-related Enzyme Activity (ADME) Assay for human CYP1A2 (AID 2283102);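 on AC50: potency for inhibition since loss of fluorescence marks reduced CYP1A2 activity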
# In short: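 Fluorescence-intensity enzyme activity read-out, taken 0.5 h post-dosing, using insect-cell-derived recombinant CYP1A2 and specific fluorescent substrate. Acetonitrile served as negative control/baseline. Single-concentration duplicate screen at 10 uM, then concentration-response follow-up.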
# [5] = molecular target: human CYP2D6, CYP2D6 (gene 1565) (UniProt P10635); assay: NVS_ADME_hCYP2D6: NovaScreen (NVS) CYP450-related Enzyme Activity (ADME) Assay for human CYP2D6 (AID 2283107)
# In short: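 Fluorescence intensity read 1 h post-dosing; insect-cell-expressed recombinant protein with fluorogenic substrate, no cells. Activity is scored as signal loss relative to acetonitrile baseline, first at a single 10 uM concentration in duplicate, then as concentration series for confirmed actives.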
# [6] = molecular target: human CYP2C9, CYP2C9 (gene 1559) (UniProt P11712); assay: NVS_ADME_hCYP2C9: NovaScreen (NVS) CYP450-related Enzyme Activity (ADME) Assay for human CYP2C9 (AID 2283108)
# In short: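 Recombinant human CYP2C9 expressed in SF9 cells, fluorogenic substrate, fluorescence read 0.75 h after dosing. Chemicals first run in duplicate at 10 uM, with actives followed in concentration series; loss of signal versus acetonitrile baseline.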
# Caspase-3 (Homo sapiens) = Caspase-3 (Homo sapiens) (UniProt P42574); assay: NVS_ENZ_hCASP3: NovaScreen (NVS) Enzymatic Assay for human Caspase 3 (CASP3) (AID 2283139)
# In short: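 Single-concentration screening at 25 uM in duplicate, with concentration-response follow-up to a 50 uM maximum for chemicals passing the threshold. Caspase-3 (human, E. coli-expressed) activity was read as substrate fluorescence after 1 h, with loss of signal relative to DMSO.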
# [7] = molecular target: human AKT serine/threonine Kinase 1 (AKT1), AKT1 (gene 207) (UniProt P31749); assay: NVS_ENZ_hAKT1: NovaScreen (NVS) Enzymatic Assay for human AKT serine/threonine Kinase 1 (AKT1) (AID 2283138)
# In short: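 Compounds were first tested in duplicate at 25 uM, and those passing a threshold such as 30% inhibition were run in concentration-response to a maximum of 50 uM. Enzyme activity was measured after 1 h by fluorescence following substrate/product mobility-shift separation.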
# [8] = molecular target: human Acid Phosphatase 1 (ACP1), ACP1 (gene 52) (UniProt P24666); assay: NVS_ENZ_hACP1: NovaScreen (NVS) Enzymatic Assay for human Acid Phosphatase 1 (ACP1) (AID 2283136)
# Experimental: NVS_ENZ_hACP1 is a biochemical, single-readout assay that uses extracted gene-proteins from SF9 in a cell-free assay. Measurements were taken 1.5 hours after chemical dosing in a 384-well plate.NVS_ENZ_hACP1 is one of one assay component(s) measured or calculated from the NVS_ENZ_hACP1 assay. It is designed to make measurements of enzyme activity, a form of enzyme reporter, as detected with fluorescence intensity signals by Fluorescence and electrophoretic mobility shift technology.Data from the assay component NVS_ENZ_hACP1 was analyzed into 1 assay endpoint. This assay endpoint, NVS_ENZ_hACP1, was analyzed in the positive analysis fitting direction relative to DMSO as the negative control and baseline of activity. Using a type of enzyme reporter, loss-of-signal activity can be used to understand changes in the enzymatic activity as they relate to the gene ACP1. Furthermore, this assay endpoint can be referred to as a primary readout, because this assay has produced multiple assay endpoints where this one serves a enzymatic activity function. To generalize the intended target to other relatable targets, this assay endpoint is annotated to the phosphatase intended target family, where the subfamily is acid phosphatase. […]
# [9] = molecular target: human Caspase 5 (CASP5), CASP5 (gene 838) (UniProt P51878); assay: NVS_ENZ_hCASP5: NovaScreen (NVS) Enzymatic Assay for human Caspase 5 (CASP5) (AID 2283137)
# In short: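 Chemicals were first tested in duplicate at 25 uM against recombinant caspase 5 from E. coli. Activity was read by fluorescence intensity 2 hours after dosing. Those passing a preset inhibition threshold were retested in singleton concentration-response up to 50 uM.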
# human Caspase 5 (CASP5), CASP5 (gene 838), sequence (P51878 whole entry, looked up): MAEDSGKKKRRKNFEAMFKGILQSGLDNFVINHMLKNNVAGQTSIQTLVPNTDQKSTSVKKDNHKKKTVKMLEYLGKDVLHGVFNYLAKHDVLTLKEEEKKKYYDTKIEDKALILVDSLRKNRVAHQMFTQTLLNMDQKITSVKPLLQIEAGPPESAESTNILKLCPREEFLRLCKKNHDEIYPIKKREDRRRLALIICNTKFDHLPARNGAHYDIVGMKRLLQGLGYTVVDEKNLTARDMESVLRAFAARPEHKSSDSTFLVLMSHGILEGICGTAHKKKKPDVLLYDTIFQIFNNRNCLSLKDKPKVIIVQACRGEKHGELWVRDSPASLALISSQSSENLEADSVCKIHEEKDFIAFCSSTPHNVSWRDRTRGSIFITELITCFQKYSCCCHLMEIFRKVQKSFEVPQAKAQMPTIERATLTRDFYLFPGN
# human CYP2B6, CYP2B6 (gene 1555), sequence (P20813 whole entry, looked up): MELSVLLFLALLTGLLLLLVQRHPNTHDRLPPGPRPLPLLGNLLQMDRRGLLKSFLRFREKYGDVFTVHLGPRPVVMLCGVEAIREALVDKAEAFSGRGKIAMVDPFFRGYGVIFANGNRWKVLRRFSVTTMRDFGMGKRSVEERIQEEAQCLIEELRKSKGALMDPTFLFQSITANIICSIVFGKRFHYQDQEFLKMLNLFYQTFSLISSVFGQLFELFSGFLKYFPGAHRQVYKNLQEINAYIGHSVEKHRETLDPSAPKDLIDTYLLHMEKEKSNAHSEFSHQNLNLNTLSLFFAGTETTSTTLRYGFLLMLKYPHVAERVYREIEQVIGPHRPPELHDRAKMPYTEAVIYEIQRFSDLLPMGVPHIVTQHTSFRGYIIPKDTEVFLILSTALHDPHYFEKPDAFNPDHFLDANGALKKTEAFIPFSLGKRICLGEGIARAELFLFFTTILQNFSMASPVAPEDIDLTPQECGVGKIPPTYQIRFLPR
# human CYP2C9, CYP2C9 (gene 1559), sequence (P11712 whole entry, looked up): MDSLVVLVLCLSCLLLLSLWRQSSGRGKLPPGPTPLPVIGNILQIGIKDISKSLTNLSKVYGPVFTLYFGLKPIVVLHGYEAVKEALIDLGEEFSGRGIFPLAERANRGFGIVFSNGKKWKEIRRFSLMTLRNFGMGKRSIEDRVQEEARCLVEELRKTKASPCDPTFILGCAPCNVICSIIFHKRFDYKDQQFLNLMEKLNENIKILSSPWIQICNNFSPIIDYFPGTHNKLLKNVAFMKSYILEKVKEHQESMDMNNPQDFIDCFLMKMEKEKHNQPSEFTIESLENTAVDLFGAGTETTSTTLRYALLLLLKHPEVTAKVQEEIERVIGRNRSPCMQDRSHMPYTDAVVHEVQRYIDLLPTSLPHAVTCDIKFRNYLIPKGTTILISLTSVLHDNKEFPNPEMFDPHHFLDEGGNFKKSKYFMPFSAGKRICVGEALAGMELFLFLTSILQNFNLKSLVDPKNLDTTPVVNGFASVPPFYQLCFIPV
# human CYP1A2, CYP1A2 (gene 1544), sequence (P05177 whole entry, looked up): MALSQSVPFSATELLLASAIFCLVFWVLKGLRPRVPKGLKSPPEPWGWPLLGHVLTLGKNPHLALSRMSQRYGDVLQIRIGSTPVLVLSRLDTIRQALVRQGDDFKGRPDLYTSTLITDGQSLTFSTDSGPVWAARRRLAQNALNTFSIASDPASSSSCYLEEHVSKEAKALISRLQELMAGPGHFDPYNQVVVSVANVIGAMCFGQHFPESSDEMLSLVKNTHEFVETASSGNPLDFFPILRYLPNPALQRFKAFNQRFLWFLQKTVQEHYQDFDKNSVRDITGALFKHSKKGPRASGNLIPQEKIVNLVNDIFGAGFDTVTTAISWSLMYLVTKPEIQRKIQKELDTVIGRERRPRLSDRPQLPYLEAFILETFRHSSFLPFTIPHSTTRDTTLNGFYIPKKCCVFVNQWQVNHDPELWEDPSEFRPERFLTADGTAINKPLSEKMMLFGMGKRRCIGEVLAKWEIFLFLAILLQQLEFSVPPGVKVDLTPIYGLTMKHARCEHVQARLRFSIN
# Cytochrome P450 3A4 (Homo sapiens), sequence (P08684 whole entry, looked up): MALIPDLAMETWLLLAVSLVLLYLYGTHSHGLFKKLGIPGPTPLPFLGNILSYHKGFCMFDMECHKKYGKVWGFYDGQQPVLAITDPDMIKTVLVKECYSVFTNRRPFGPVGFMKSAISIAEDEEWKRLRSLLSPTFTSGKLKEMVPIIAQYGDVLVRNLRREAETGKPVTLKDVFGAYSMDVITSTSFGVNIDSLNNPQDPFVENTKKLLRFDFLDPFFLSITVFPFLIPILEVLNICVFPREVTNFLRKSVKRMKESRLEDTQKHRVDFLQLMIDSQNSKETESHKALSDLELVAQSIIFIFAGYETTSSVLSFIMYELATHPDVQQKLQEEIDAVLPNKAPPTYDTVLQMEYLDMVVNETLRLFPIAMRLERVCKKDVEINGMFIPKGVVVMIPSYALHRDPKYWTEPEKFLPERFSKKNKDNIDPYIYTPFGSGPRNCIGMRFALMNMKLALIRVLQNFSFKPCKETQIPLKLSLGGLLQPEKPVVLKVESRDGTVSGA
# human CYP2D6, CYP2D6 (gene 1565), sequence (P10635 whole entry, looked up): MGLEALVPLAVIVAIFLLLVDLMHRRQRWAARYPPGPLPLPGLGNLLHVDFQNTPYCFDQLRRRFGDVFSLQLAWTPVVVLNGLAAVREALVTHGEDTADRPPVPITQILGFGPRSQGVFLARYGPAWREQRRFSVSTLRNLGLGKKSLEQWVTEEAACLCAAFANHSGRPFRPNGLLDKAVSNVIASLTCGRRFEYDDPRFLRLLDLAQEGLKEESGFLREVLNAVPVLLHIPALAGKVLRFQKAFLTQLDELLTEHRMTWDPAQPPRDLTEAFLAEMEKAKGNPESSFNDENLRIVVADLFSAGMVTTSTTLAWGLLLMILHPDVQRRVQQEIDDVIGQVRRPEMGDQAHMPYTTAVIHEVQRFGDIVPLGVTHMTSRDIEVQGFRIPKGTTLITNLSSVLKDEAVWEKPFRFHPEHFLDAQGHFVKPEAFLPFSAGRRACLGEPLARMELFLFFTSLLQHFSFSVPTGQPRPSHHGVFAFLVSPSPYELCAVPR
# human AKT serine/threonine Kinase 1 (AKT1), AKT1 (gene 207), sequence (P31749 whole entry, looked up): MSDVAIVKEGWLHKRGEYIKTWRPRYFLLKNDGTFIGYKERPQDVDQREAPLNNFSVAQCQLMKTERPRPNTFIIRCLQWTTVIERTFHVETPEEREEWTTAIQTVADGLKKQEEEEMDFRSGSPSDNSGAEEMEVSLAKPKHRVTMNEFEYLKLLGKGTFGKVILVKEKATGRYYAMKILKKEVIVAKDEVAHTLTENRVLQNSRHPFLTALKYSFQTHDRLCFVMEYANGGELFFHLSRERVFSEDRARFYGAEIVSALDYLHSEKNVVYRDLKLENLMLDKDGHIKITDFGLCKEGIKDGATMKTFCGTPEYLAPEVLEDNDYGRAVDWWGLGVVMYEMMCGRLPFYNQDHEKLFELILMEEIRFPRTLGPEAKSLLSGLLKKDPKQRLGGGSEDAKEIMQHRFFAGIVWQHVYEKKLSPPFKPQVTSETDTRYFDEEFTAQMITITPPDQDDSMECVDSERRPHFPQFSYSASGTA
# Caspase-3 (Homo sapiens), sequence (P42574 whole entry, looked up): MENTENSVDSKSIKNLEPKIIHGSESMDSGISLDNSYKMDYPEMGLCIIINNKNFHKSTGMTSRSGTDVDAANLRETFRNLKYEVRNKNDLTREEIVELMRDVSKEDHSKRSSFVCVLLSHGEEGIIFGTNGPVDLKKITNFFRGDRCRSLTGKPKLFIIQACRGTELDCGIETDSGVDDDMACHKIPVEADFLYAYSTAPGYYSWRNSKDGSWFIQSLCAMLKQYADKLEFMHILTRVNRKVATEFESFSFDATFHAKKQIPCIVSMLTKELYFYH
# human Acid Phosphatase 1 (ACP1), ACP1 (gene 52), sequence (P24666 whole entry, looked up): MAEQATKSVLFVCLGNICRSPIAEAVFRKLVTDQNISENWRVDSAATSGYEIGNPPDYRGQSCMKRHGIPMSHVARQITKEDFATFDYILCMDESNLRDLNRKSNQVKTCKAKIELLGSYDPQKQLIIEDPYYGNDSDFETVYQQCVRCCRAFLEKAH
smiles,measurement,setting,value
S=P(N1CC1)(N1CC1)N1CC1,AC50,[1],5.2 µM (active)
COc1cc(C(C)C)c2c(c1)S(=O)(=O)N(COc1cc(=O)n3cccc(OCCN4CCCCC4)c3n1)C2=O,AC50,[2],0.9 µM (active)
OCCOCCOCCO,outcome,[2],inactive
C=CCc1cc(S(=O)(=O)c2ccc(O)c(CC=C)c2)ccc1O,AC50,[3],2.77 µM (active)
same,AC50,[4],3.26 µM (active)
same,AC50,[5],0.567 µM (active)
same,AC50,[6],0.118 µM (active)
same,AC50,[2],4.54 µM (active)
same,AC50,[1],0.164 µM (active)
NC(=O)NN=Cc1ccc([N+](=O)[O-])o1,AC50,Caspase-3 (Homo sapiens),20.9 µM (active)
NC(=O)N(O)[C@@H]1COc2cc(OCc3ccccc3)ccc21,outcome,[3],inactive
CCCCCCCCCC,AC50,[3],10 µM (active)
same,outcome,[4],inactive
same,outcome,[5],inactive
same,AC50,[6],15.1 µM (active)
same,AC50,[2],6.55 µM (active)
same,AC50,[1],5.72 µM (active)
CCCOc1ccc(S(=O)(=O)N2CCN(CC)CC2)cc1-c1nc2c(CC)n(Cc3ccccn3)nc2c(=O)[nH]1,AC50,[6],2.98 µM (active)
same,AC50,[1],1.45 µM (active)
CCN(CC)C(=S)SSC(=S)N(CC)CC,AC50,[3],0.405 µM (active)
same,AC50,[4],1.2 µM (active)
same,AC50,[6],3.12 µM (active)
CCCC(CCC)C(=O)O,AC50,[1],10 µM (active)
same,outcome,[7],inactive
O=S(=O)(O)c1ccc(N=Nc2c(O)ccc3cc(S(=O)(=O)O)ccc23)cc1,AC50,Caspase-3 (Homo sapiens),37.7 µM (active)
CCn1nc(C)c2c1C(=O)NCC(c1ccc(O)cc1)=N2,AC50,[5],6.23 µM (active)
CC(C)C(=O)Nc1ccc([N+](=O)[O-])c(C(F)(F)F)c1,AC50,[4],5.33 µM (active)
same,outcome,[6],inactive
same,AC50,[1],3.2 µM (active)
O=c1[nH]cnc2c1ncn2[C@H]1CC[C@@H](CO)O1,outcome,[7],inactive
NC(=O)N1c2ccccc2C=Cc2ccccc21,outcome,[1],inactive
Cc1nc(-c2ccccn2)ncc1C(=O)Nn1cc(C)c2cc(F)ccc21,outcome,[8],inactive
CC[C@H](C)C(=O)O[C@H]1C[C@H](O)C=C2C=C[C@H](C)[C@H](CC[C@@H](O)C[C@@H](O)CC(=O)O)[C@H]21,outcome,[6],inactive
COCc1nnc(-c2ccc[n+]([O-])c2)n1-c1c(Cl)c(Cl)cc2[nH]c(=O)c(=O)[nH]c12,AC50,[1],4.13 µM (active)
CCCCCCOC(=O)CC(CC(=O)OCCCCCC)(OC(=O)CCC)C(=O)OCCCCCC,AC50,[1],2.71 µM (active)
Cc1nccn1-c1ccc(Sc2cccc(C3(C(N)=O)CCOCC3)c2)cc1,AC50,[6],5.01 µM (active)
same,AC50,[1],5.95 µM (active)
CCCCCCCCCCCCCCCCOS(=O)(=O)O,AC50,[9],2.18 µM (active)
OCc1c[nH]c2ccccc12,AC50,[1],0.574 µM (active)
same,AC50,[9],25 µM (active) and 29.7 µM (active)
CCCCCCCC/C=C\CCCCCCCC(=O)OC[C@@H](O)[C@H]1OC[C@H](O)[C@H]1O,AC50,[6],16.5 µM (active)
same,outcome,[7],inactive
O=C(NO)C1(NS(=O)(=O)c2ccc(Oc3ccc(F)cc3)cc2)CCOCC1,outcome,[1],inactive
NNC(=O)c1ccncc1,AC50,[1],1.49 µM (active)
same,outcome,[7],inactive
O=C1CN(N=Cc2ccc([N+](=O)[O-])o2)C(=O)N1,AC50,[5],4.5 µM (active)
OC(Cn1cncn1)(Cn1cncn1)c1ccc(F)cc1F,outcome,[6],inactive
c1ccc(C(O[C@@H]2CCCN(CCc3ccc4c(c3)OCO4)C2)c2ccccc2)cc1,AC50,[3],4.4 µM (active)
same,AC50,[4],5.35 µM (active)
same,AC50,[5],1.59 µM (active)
same,AC50,[6],6.98 µM (active)
same,AC50,[1],5.04 µM (active)
Cc1ncc([C@@H](CCCCCCc2ccc3c(n2)NCCC3)CC(=O)O)cn1,outcome,[8],inactive
same,outcome,[7],inactive
